Assay results taken from PubChem BioAssay AID1851 (National Center for Advancing Translational Sciences (NCATS), 2009).
The whole screen tested about 16,000 compounds, of which about 5,800 (36%) were called active. Inconclusive results (about 23%) are left out. The call rests on the fitted dose curve; in most records, active means well fitted curve in the direction sought with a large enough effect; inconclusive means small, poorly fitted or top-dose-only effect, or effect the other way; inactive means no such curve, though single readings can be large or run the other way. The list shows a part of the results.

Biological target: Cytochrome P450 2C19 (Homo sapiens) (UniProt P33261)
Sequence (P33261 whole entry, looked up): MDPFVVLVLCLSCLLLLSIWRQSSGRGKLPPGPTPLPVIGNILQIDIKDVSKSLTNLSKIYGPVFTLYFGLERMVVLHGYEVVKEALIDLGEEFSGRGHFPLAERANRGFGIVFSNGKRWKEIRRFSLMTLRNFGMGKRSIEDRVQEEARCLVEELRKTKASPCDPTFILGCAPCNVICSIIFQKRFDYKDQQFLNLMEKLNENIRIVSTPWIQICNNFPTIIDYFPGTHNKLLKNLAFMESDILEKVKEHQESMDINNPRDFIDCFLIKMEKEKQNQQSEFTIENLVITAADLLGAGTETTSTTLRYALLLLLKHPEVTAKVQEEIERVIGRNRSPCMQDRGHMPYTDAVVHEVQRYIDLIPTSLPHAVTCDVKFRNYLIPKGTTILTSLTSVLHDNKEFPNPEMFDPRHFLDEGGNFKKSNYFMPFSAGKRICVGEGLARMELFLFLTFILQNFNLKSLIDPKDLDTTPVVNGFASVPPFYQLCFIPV
Assay: Cytochrome panel assay with activity outcomes
Details: recombinant CYP, pro-luciferin dealkylation, luminescence, p450-cyp2c19; series mostly up to 57.1 µM; activity, negative = inhibition: at the top concentration
On the % scale 0 is the no-effect control and ±100 the full control effect.

SMILES	AC50	activity, negative = inhibition
COc1ccccc1-c1nccc(NCc2cccnc2)n1	3.98 µM (active)	
COc1ccc(NC(=S)Nc2ncccc2C)c(OC)c1	3.55 µM (active)	
C[C@@H](c1ccccc1)N1C(=O)[C@H]2[C@H]3[C@H](O)[C@H](O)C/C(=N/OCc4ccccc4)[C@@H]3CC[C@@H]2C1=O		-24.2% [at 11.4 µM] (inactive)
CO[C@H]1COC(=O)[C@H](C)NC(=O)C/C=C\[C@@H](C)[C@H](OC)COC(=O)[C@@H](OCc2ccccc2)/C=C\[C@@H]1C		1.79% [at 11.4 µM] (inactive)
CC1=N[C@@](C)(COC(=O)[C@]2(C)N[C@](C)(CO)CO2)COC1=O		40.4% [at 11.4 µM] (inactive)
CN1CCCN(C)C1c1cc([N+](=O)[O-])ccc1O		-15% [at 11.4 µM] (inactive)
CSC1=C(C#N)C(c2ccccc2Cl)C2=C(N1)c1ccccc1C2=O (centres undefined)	0.355 µM (active)	
C[C@@H](C(=O)Nc1ccc2ccccc2c1)[C@@H]1C[C@@]1(C)[C@@H](NC(=O)Oc1ccc(F)cc1)c1ccccc1		-43.6% (inactive)
COc1ccc(CN2CN(c3ccc(Cl)cc3)C(=O)N(n3cnnc3)C2)cc1		-16.1% (inactive)
Cc1cc(NC(=O)COc2ccc(Cl)cc2Cl)n(-c2ccccc2)n1	1.12 µM (active)	
COC(=O)N1CCC2(CC1)CCN(c1ncccn1)CC2		9.12% (inactive)
Cc1ccccc1NC1=C(C(=O)c2ccccc2)N(C)S(=O)(=O)c2ccccc21	8.91 µM (active)	
Cc1cc2nnc(SCC(=O)OC(C)C)n2c2ccccc12	7.94 µM (active)	
O=S(=O)(O)[C@@H](CO)c1ccccc1 (tested in a mixture with another compound)		-9.78% [at 11.4 µM] (inactive)
O=C(Nc1ccccc1)N1CCCC2(CCN(C(=O)c3cnccn3)CC2)C1		31.9% (inactive)
N#CC1=C(N)OC2=C(C(=O)CCC2)C12CCC1(CC2)OCCO1		-60.8% (inactive)
COC(=O)CSc1ccc(C#N)c(SCC(=O)OC)c1	11.2 µM (active)	
Cc1cccc(N(NC(=O)C(C)(C)O)C(=O)c2ccccc2)c1	20 µM (active)	
CN(C)CCn1c(C(=O)O)cc2ccccc21		31.4% (inactive)
OC(COCC1COc2ccccc2O1)CN1CCc2ccccc2C1 (centres undefined)	5.01 µM (active)	
CCOC(=O)N/N=C1/C[C@@H](O)[C@@H](O)[C@@H]2[C@@H]3C(=O)N(Cc4ccc5c(c4)OCO5)C(=O)[C@H]3CC[C@@H]12		4.88% [at 11.4 µM] (inactive)
Cc1nc2ncnn2c(C)c1CCC(=O)Nc1ccc(S(=O)(=O)N2CCCCCC2)cc1		-27.7% (inactive)
N[C@@H](Cc1[nH]nc2ccccc12)C(=O)O		2.15% [at 11.4 µM] (inactive)
O=[N+]([O-])c1ccccc1N/N=C/c1c[nH]c2ccccc12	10 µM (active)	
